Screening data as filed in PubChem BioAssay.
TDP1 inh: qHTS Assay for Inhibitors of Tyrosyl-DNA Phosphodiesterase (TDP1); AID 485290, 2010; recombinant TDP1, AlphaScreen DNA substrate cleavage; Tyrosyl-DNA phosphodiesterase 1 (Homo sapiens), Q9NUW8; actives 0.28% (n = 350,000); Potency, µM (highest dose often 130 µM), inactives show at the top dose activity change, negative = inhibition, hits mostly inhibitors; note: potency is the fitted concentration of half-maximal effect; nearly all actives have a fitted effect of over 40% in size
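E. coli-derived human Tdp1, 1 nM final. Cpd preinc 15 min RT; substrate 15 nM final, 5 min RT; AS bead mix 10 ug/ml final, 10 min RT. Signal loss = tyrosine-FITC cleavage. No-enzyme wells = max signal.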
IL1B secr inh: qHTS for Inhibitors of Inflammasome Signaling: IL-1-beta AlphaLISA Primary Screen; THP-1 LPS/ATP IL-1B secretion, AlphaLISA, 16 h; hits give low values; activity change, % at 57.5 µM; actives 4.7% (n = 360,000); AID 743279, 2014; in the data active = activity change below about -50%; inconclusive = mostly about -30% to -49%
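THP-1 cells pretreated 1 hr with compounds (up to 57.5 uM final), then stimulated with LPS (250 ng/mL final) plus ATP (1.25 mM final); secreted IL-1B measured by AlphaLISA after 16 hr, decreased signal indicating inhibition.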
Six1-Eya2 inh: qHTS Assay for Inhibitors of the Six1/Eya2 Interaction | Homeobox protein SIX1 (Homo sapiens) + Protein phosphatase EYA2 (Homo sapiens), … | AlphaScreen GST-Six1/His-Eya2 binding, biochemical; hits give low values | activity change, % (test concentration not listed) | actives 0.56% (n = 360,000); in the data active = activity change below about -65%; inconclusive = mostly about -30% to -63%
Target sequence (O00167 whole entry, looked up): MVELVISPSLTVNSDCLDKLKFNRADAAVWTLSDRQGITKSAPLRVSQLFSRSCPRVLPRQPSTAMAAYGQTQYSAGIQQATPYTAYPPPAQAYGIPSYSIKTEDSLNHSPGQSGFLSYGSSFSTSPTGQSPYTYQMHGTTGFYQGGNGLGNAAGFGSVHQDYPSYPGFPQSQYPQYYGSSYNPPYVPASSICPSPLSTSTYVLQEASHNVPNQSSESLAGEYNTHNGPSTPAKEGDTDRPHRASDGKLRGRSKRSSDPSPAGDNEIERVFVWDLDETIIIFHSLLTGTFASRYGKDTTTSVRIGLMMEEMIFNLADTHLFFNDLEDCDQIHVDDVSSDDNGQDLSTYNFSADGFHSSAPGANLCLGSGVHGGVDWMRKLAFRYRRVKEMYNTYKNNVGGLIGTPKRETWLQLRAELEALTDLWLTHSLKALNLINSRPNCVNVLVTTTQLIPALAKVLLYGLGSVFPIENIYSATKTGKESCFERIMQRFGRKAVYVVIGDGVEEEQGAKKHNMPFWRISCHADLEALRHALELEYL
Target sequence (Q15475 whole entry, looked up): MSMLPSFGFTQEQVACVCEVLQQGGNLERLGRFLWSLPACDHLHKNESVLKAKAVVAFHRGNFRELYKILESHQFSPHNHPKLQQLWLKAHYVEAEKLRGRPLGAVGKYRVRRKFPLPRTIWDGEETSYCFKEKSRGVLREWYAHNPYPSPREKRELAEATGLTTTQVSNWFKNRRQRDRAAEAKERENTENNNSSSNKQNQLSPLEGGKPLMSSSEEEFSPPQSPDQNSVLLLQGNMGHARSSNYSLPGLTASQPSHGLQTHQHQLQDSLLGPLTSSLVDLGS
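Six1/Eya2 binding was read as AlphaScreen signal after compounds were pinned into GST-Six1 plus His-tagged Eya2 (5X stock 250/500 nM) in pH 8.0 Tris/NaCl/TCEP buffer, beads added, then incubated 1 h, 37 C, dark.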
CtBP-E1A inh: qHTS Assay for Inhibitors of the CtBP/E1A Interaction | actives 0.49% (n = 340,000) | CtBP / adenovirus E1A interaction (AlphaScreen) | activity change, % (concentration not given with the values) | AID 651724, 2012 | AlphaScreen GST-E1A/His-CtBP binding, 1536-well; hits give low values; in the data active = activity change below about -65%; inconclusive = mostly about -30% to -63%
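GST-E1A and His-tagged CtBP (125 nM each as 5X stock) were preincubated with pin-transferred compound for 2 h at 37 °C in the dark, then glutathione donor and nickel acceptor beads were added for 1 h before AlphaScreen reading.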
TDP1 cell CPT: qHTS for Inhibitors of human tyrosyl-DNA phosphodiesterase 1 (TDP1): qHTS in cells in presence of CPT; actives 12% (n = 420,000); chicken DT40 Tdp1-/-;hTDP1 cells + 20 nM CPT, ATP luminescence, 48 h; Potency, µM (top dose mostly 46.2 µM), without a hit: at the top dose activity change, negative = growth inhibition, most hits filed as inhibitors; AID 686979, 2013; note: potency is the fitted concentration of half-maximal effect; nearly all actives have a fitted effect of over 55% in size
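Chicken DT40 Tdp1-/- cells stably complemented with human TDP1 were seeded at 400 cells/well in medium containing 20 nM camptothecin, exposed to pin-transferred compounds, and grown at 37 °C for at least 48 hr. Viability was read as ATP luminescence.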
TDP1 cell noCPT: qHTS for Inhibitors of human tyrosyl-DNA phosphodiesterase 1 (TDP1): qHTS in cells in absence of CPT; DT40 Tdp1-/- hTDP1 cells, no CPT, ATP luminescence, 48 h; Potency, µM (doses to about 46.2 µM), inactives show top-dose activity change, negative = growth inhibition, hits mostly inhibitors; actives 15% (n = 420,000); AID 686978, 2013; note: potency is the fitted concentration of half-maximal effect; nearly all actives have a fitted effect of over 55% in size
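Chicken DT40 Tdp1-/- cells complemented with human TDP1, screened without camptothecin (DMSO vehicle only), 400 cells/well. Compounds pin-transferred, cells incubated at 37 °C for at least 48 hr. Growth read as ATP-dependent luminescence (CellTiter-Glo, 30 min at RT).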
* = called active by the depositor; i = inactive; ? = inconclusive; . = no result given; [ ] = remark or other dose. Only some compounds are listed: those with a hit (about 18% of all), similar ones and a draw of the others. Unless noted, calls come from the whole dose curve; as a rule, active = well fitted curve in the direction sought with a large enough effect; inconclusive = small, poorly fitted or top-dose-only effect, or another doubt; inactive = no such curve, though single readings can be large; an effect the other way counts as inactive or inconclusive. % is set by controls: 0 for no effect and ±100 for the full control effect.

SMILES	TDP1 inh	IL1B secr inh	Six1-Eya2 inh	CtBP-E1A inh	TDP1 cell CPT	TDP1 cell noCPT
Cc1ccc(OC(C)C(=O)N2CCCc3ccccc32)cc1 (stereo unspecified)	3%	-8	7	8	?	26µM*
O=C1Nc2cc(C(=O)N3CCOCC3)ccc2S/C1=C/c1ccccc1F	.	-20	3	4	16µM*	?
O=c1[nH]cnc(O)c1N=Nc1ccccc1	.	0	-12	-3	?	?
CCOC(=O)CC(=O)CSc1nc2c(c(C)c1C#N)CCC2	1%	11	-5	3	15µM*	7.3µM*
Cc1nc(N)sc1-c1csc(Nc2ccccn2)n1	5%	-24	?	?	?	?
COC(=O)c1cc(C)nc2c1c(=O)nc(SCc1ccccc1F)n2C1CC1	3%	.	.	.	-3%	-18%
Nc1cccc(-c2c[nH]c3ncc(-c4cccnc4)cc23)c1	.	-55*	-25	.	8.2µM*	21µM*
CCOc1ccc(C(=O)Nc2ccc(C(=O)OCc3cc(=O)n4nc(CC)sc4n3)cc2)cc1	-4%	.	.	.	-11%	?
NC(=O)CSc1oc(-c2ccc(F)cc2)nc1S(=O)(=O)c1ccccc1	1%	-3	4	-7	-9%	-15%
COc1cccc(NC(=O)CN(Cc2ccccc2)S(=O)(=O)c2ccc3nc(C)sc3c2)c1	6%	.	.	.	?	26µM*
O=C(O)c1ccc(NC2=C/C(=N/S(=O)(=O)c3cccs3)c3ccccc3C2=O)cc1	.	-94*	?	?	9.2µM*	6.5µM*
Cc1noc2ncnc(Oc3ccccc3Cl)c12	-5%	10	0	.	-6%	8%
O=C(NCc1ccc(F)cc1)C1CCN(S(=O)(=O)N2CCCC2)CC1	2%	0	0	.	?	16µM*
CC(C)(C)c1nnc(N/N=C/c2cc(Br)ccc2O)n(N)c1=O	11%	12	-90*	-94*	2.6µM*	2.3µM*
S=C(NCCc1ccccc1)Nc1nccs1	0%	17	0	-2	?	15µM*
COC(=O)c1ccc(Cn2c(C)c(C(=O)NCc3ccc(Cl)c(Cl)c3)sc2=O)o1	.	-2	?	?	?	21µM*
O=C(Cn1cc(C(F)(F)F)cc(Cl)c1=O)NCc1ccc(Cl)cc1	0%	6	2	2	13%	?
COc1cc(NC(=O)c2cccs2)c(OC)cc1NC(=O)CCC(=O)Nc1ccc(C)cc1	.	-12	?	?	-32%	-25%
COC(=O)c1[nH]c2ccccc2c1NC(=O)CN1CCN(Cc2ccc3c(c2)OCO3)CC1	1%	-16	-6	0	?	?
CCC(C)NCCCOc1ccc([N+](=O)[O-])cc1 (stereo unspecified)	3%	19	3	7	-1%	?
Cc1noc(C)c1COc1cccc(C(=O)NCCc2c[nH]c3ccccc23)c1	3%	6	-13	4	13µM*	21µM*
COc1ccc(CNC(=O)C/C(C)=N/NC(=O)COc2ccc(C)cc2Br)cc1	1%	57	1	0	2.3µM*	3.7µM*
Clc1ccccc1OCc1nnc(-c2ccccc2Br)o1	-10%	?	25	17	-7%	-17%
Cn1ccc2c(-c3ccc(C(N)=O)cc3)cc3c(c21)C1CCC3C1 (stereo unspecified)	.	-11	-2	0	?	?
Cc1cccn2c(=O)c(C(=O)NC3CC(C)CC(C)(C)C3)c(O)nc12 (stereo unspecified)	.	11	1	3	7.3µM*	7.3µM*
SMILES	TDP1 inh	IL1B secr inh	Six1-Eya2 inh	CtBP-E1A inh	TDP1 cell CPT	TDP1 cell noCPT
O=C(CSc1nccn1Cc1ccc(Cl)cc1)Nc1nc2ccccc2s1	11%	.	.	.	?	?
CC(OCCN1CCCC1)(c1ccc(F)cc1)c1ccc(F)cc1	-3%	-59*	-4	1	?	?
COc1cc2c(c(OC)c1OC)CCc1cnoc1-2	.	-6	3	.	-20%	?
CCN(Cc1ccc(OC)c(F)c1)C(=O)/C=C/c1ccc(S(=O)(=O)N2CCOCC2)cc1	-5%	-12	0	.	?	23µM*
COc1ccc2sc(-c3ccc(N(C)C)cc3)c(-c3cnc(OC)nc3)c2c1	5%	-10	-1	-1	?	?
N#CC(C(=O)c1ccccc1)=C1SCCS1	6%	-1	2	-12	3%	-10%
Cc1cc(C)cc(N(C(=O)CCC(=O)Nc2cc(C)on2)C(C(=O)NC2CCCC2)c2ccco2)c1 (stereo unspecified)	-5%	-5	-9	-9	?	21µM*
O=C(NCCOc1ccc(F)cc1)c1ccccc1SCc1ccccc1	-5%	-108*	7	-4	-26%	?
